# Measurements reported in PubChem BioAssay (NCI).
# Compounds without any hit were thinned out: in the full panel of roughly 79,000, 15% have a hit. A number with no mark means an inactive call. Calls of active or inactive are those of the source. Rule as the data show it: active = growth inhibition above about 70%; inactive = the rest.
# Key:
# [1] = NCI Yeast Anticancer Drug Screen. Data for the rad52 strain (AID 147);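 also: 0% = growth of vehicle-treated control cultures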; conditions: S. cerevisiae rad52 mutant growth inhibition, active compounds read high
# How it was run: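 Growth of repair-deficient yeast cells was compared between compound-treated and vehicle-treated cultures to give percent inhibition.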
# [2] = NCI Yeast Anticancer Drug Screen. Data for the wt1 strain (AID 149);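 also: 0% = growth of vehicle-treated wt1 cultures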; conditions: S. cerevisiae wt1 strain (SPY 50644) growth inhibition, active compounds read high
# How it was run: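 The wt1 strain was treated with compounds, and growth was compared with vehicle-treated cultures to give inhibition.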
# [3] = NCI Yeast Anticancer Drug Screen. Data for the rad50EPP+ strain (AID 151);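 also: 0% = growth of vehicle-treated control cultures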; conditions: S. cerevisiae rad50 mutant strain, active compounds read high
# How it was run: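 Measured: growth inhibition of rad50EPP+ yeast. Reference: vehicle-treated controls. Screen uses strains with defined genetic alterations in DNA damage repair or cell cycle control.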
# [4] = NCI Yeast Anticancer Drug Screen. Data for the mgt1 strain (AID 153); conditions: S. cerevisiae mgt1 mutant growth inhibition, active compounds read high
# How it was run: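 Compounds were applied to mgt1 mutant yeast, and growth was then compared against vehicle-treated control cultures to give percent inhibition.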
# [5] = NCI Yeast Anticancer Drug Screen. Data for the rad50 strain (AID 155);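 also: 0% = growth of vehicle-only cultures of the same strain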; conditions: S. cerevisiae rad50 strain growth inhibition, active compounds read high
# How it was run: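 Cells are treated with compound, grown, and their growth is then scored against vehicle-only cultures of the same repair-deficient yeast strain.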
# [6] = NCI Yeast Anticancer Drug Screen. Data for the mec2-1 strain (AID 157); conditions: S. cerevisiae mec2-1 strain, active compounds read high
# How it was run: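 Compounds were applied to mec2-1 yeast cells. Their growth was then compared with that of vehicle-treated cultures to give growth inhibition.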
# [7] = NCI Yeast Anticancer Drug Screen. Data for the rad14 strain (AID 159);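 also: 0% = growth of vehicle-treated control cultures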; conditions: S. cerevisiae rad14 strain growth inhibition, active compounds read high
# How it was run: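 Readout: yeast growth inhibition, referenced to vehicle-only cultures. Strain bears a defined alteration in DNA damage repair.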
# [8] = NCI Yeast Anticancer Drug Screen. Data for the sgs1 mgt1 strain (AID 161);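 also: 0% = growth of cultures given vehicle only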; conditions: S. cerevisiae sgs1 mgt1 strain, active compounds read high
# How it was run: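 Yeast cells carrying a defined DNA-repair defect were exposed to test compounds. Growth inhibition was measured relative to vehicle-treated controls.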
# [9] = NCI Yeast Anticancer Drug Screen. Data for the CLN2oe strain (AID 163);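 also: 0% = growth of vehicle-only control cultures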; conditions: S. cerevisiae CLN2oe strain, active compounds read high
# How it was run: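 Cells of an engineered yeast line with disturbed cell-cycle regulation are treated with compound. Inhibition of growth is then calculated relative to the vehicle-treated reference.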
# [10] = NCI Yeast Anticancer Drug Screen. Data for the bub3 strain (AID 167); conditions: S. cerevisiae bub3 mutant strain, active compounds read high
# How it was run: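 Part of a panel of yeast mutants defective in DNA damage repair or cell cycle regulation. Each strain is grown with compound, and inhibition is calculated relative to solvent-treated cultures.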
# [11] = NCI Yeast Anticancer Drug Screen. Data for the wt2 strain (AID 169);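 also: 0% = growth of vehicle-treated yeast cultures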; conditions: S. cerevisiae wt2 strain growth inhibition, active compounds read high
# How it was run: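 Growth of compound-treated yeast is measured and expressed as inhibition relative to vehicle-only controls.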
# [12] = NCI Yeast Anticancer Drug Screen. Data for the mlh1 strain (AID 171);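 also: 0% = growth of vehicle-treated control cultures of the same strain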; conditions: S. cerevisiae mlh1 strain growth inhibition, active compounds read high
# How it was run: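 Test agents were incubated with yeast bearing a defined DNA damage repair or cell cycle control alteration; values are growth inhibition normalised to vehicle-treated cultures.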
# [13] = NCI Yeast Anticancer Drug Screen. Data for the sgs1 strain (AID 173);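 also: 0% = growth of vehicle-only control cultures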; conditions: S. cerevisiae sgs1 mutant, active compounds read high
# How it was run: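 Strain with an altered DNA repair or cell cycle pathway exposed to compound. Growth then measured. Value = inhibition versus vehicle control.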
# [14] = NCI Yeast Anticancer Drug Screen. Data for the mlh1 rad18 strain (AID 175); conditions: S. cerevisiae mlh1 rad18 strain growth inhibition, active compounds read high
# How it was run: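 A repair-deficient yeast strain is exposed to test compound, and growth is scored relative to vehicle-treated controls.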
# [15] = NCI Yeast Anticancer Drug Screen. Data for the rad18 strain (AID 177); conditions: S. cerevisiae rad18 mutant growth inhibition, active compounds read high
# How it was run: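 DNA-repair-defective yeast; compound treatment; growth inhibition scored against vehicle.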
# [16] = NCI Yeast Anticancer Drug Screen. Data for the cln2 rad14 strain (AID 165);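 also: 0% = growth equal to vehicle treated cultures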; conditions: S. cerevisiae cln2 rad14 strain, active compounds read high
# How it was run: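 Strain: cln2 rad14 yeast, altered in cell cycle control and DNA damage repair. Read-out: growth inhibition vs vehicle.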
# [17] = at 5.0 µM (retest, dose inferred, filed as 0.5)
# [18] = at 50.0 µM (retest, dose inferred, filed as 5.0)
compound,measurement,setting,value
Nc1ccc2c(=S)c3ccccc3[nH]c2c1,growth inhibition,[1]; at 1.2 µM,8%
same,growth inhibition,[1]; at 3.7 µM,12%
same,growth inhibition,[1]; at 11.0 µM,12%
same,growth inhibition,[1]; at 33.0 µM,32%
same,growth inhibition,[1]; at 100.0 µM,71% (active)
same,growth inhibition,[2]; at 1.2 µM,9%
same,growth inhibition,[2]; at 3.7 µM,30%
same,growth inhibition,[2]; at 11.0 µM,22%
same,growth inhibition,[2]; at 33.0 µM,44%
same,growth inhibition,[2]; at 100.0 µM,48%
same,growth inhibition,[3]; at 1.2 µM,0%
same,growth inhibition,[3]; at 3.7 µM,6%
same,growth inhibition,[3]; at 11.0 µM,12%
same,growth inhibition,[3]; at 33.0 µM,23%
same,growth inhibition,[3]; at 100.0 µM,74% (active)
same,growth inhibition,[4]; at 1.2 µM,-3%
same,growth inhibition,[4]; at 3.7 µM,1%
same,growth inhibition,[4]; at 11.0 µM,0%
same,growth inhibition,[4]; at 33.0 µM,16%
same,growth inhibition,[4]; at 100.0 µM,51%
same,growth inhibition,[5]; at 1.2 µM,18%
same,growth inhibition,[5]; at 3.7 µM,1%
same,growth inhibition,[5]; [17],15%
same,growth inhibition,[5]; at 11.0 µM,8%
same,growth inhibition,[5]; at 33.0 µM,22%
same,growth inhibition,[5]; [18],50%
same,growth inhibition,[5]; at 50.0 µM,29.4%
same,growth inhibition,[5]; at 100.0 µM,48%
same,growth inhibition,[6]; at 1.2 µM,9%
same,growth inhibition,[6]; at 3.7 µM,-3%
same,growth inhibition,[6]; [17],14%
same,growth inhibition,[6]; at 11.0 µM,-3%
same,growth inhibition,[6]; at 33.0 µM,26%
same,growth inhibition,[6]; [18],40%
same,growth inhibition,[6]; at 50.0 µM,28.9%
same,growth inhibition,[6]; at 100.0 µM,35%
same,growth inhibition,[7]; at 1.2 µM,4%
same,growth inhibition,[7]; at 3.7 µM,7%
same,growth inhibition,[7]; at 11.0 µM,2%
same,growth inhibition,[7]; at 33.0 µM,12%
same,growth inhibition,[7]; at 100.0 µM,42%
same,growth inhibition,[8]; [17],29%
same,growth inhibition,[8]; [18],83% (active)
same,growth inhibition,[8]; at 50.0 µM,80.5% (active)
same,growth inhibition,[9]; at 1.2 µM,16%
same,growth inhibition,[9]; at 3.7 µM,4%
same,growth inhibition,[9]; at 11.0 µM,13%
same,growth inhibition,[9]; at 33.0 µM,19%
same,growth inhibition,[9]; at 100.0 µM,51%
same,growth inhibition,[10]; at 1.2 µM,-19%
same,growth inhibition,[10]; at 3.7 µM,-16%
same,growth inhibition,[10]; [17],9%
same,growth inhibition,[10]; at 11.0 µM,-16%
same,growth inhibition,[10]; at 33.0 µM,-9%
same,growth inhibition,[10]; [18],82% (active)
same,growth inhibition,[10]; at 50.0 µM,47.5%
same,growth inhibition,[10]; at 100.0 µM,35%
same,growth inhibition,[11]; at 1.2 µM,-7%
same,growth inhibition,[11]; at 3.7 µM,-1%
same,growth inhibition,[11]; at 11.0 µM,1%
same,growth inhibition,[11]; at 33.0 µM,49%
same,growth inhibition,[11]; at 100.0 µM,83% (active)
same,growth inhibition,[12]; at 1.2 µM,-2%
same,growth inhibition,[12]; at 3.7 µM,9%
same,growth inhibition,[12]; at 11.0 µM,-2%
same,growth inhibition,[12]; at 33.0 µM,27%
same,growth inhibition,[12]; at 100.0 µM,61%
same,growth inhibition,[13]; at 1.2 µM,17%
same,growth inhibition,[13]; at 3.7 µM,18%
same,growth inhibition,[13]; at 11.0 µM,20%
same,growth inhibition,[13]; at 33.0 µM,24%
same,growth inhibition,[13]; at 100.0 µM,59%
same,growth inhibition,[14]; [17],6%
same,growth inhibition,[14]; [18],64%
same,growth inhibition,[15]; at 1.2 µM,2%
same,growth inhibition,[15]; at 3.7 µM,-2%
same,growth inhibition,[15]; at 11.0 µM,-8%
same,growth inhibition,[15]; at 33.0 µM,4%
same,growth inhibition,[15]; at 100.0 µM,67%
c1ccc2c(c1)Cn1c-2nc2ccccc21,growth inhibition,[1]; at 1.2 µM,1%
same,growth inhibition,[1]; at 3.7 µM,1%
same,growth inhibition,[1]; at 11.0 µM,8%
same,growth inhibition,[1]; at 33.0 µM,78% (active)
same,growth inhibition,[1]; at 100.0 µM,97% (active)
same,growth inhibition,[2]; at 1.2 µM,-27%
same,growth inhibition,[2]; at 3.7 µM,-21%
same,growth inhibition,[2]; at 11.0 µM,-28%
same,growth inhibition,[2]; at 33.0 µM,5%
same,growth inhibition,[2]; at 100.0 µM,94% (active)
same,growth inhibition,[3]; at 1.2 µM,2%
same,growth inhibition,[3]; at 3.7 µM,-4%
same,growth inhibition,[3]; at 11.0 µM,8%
same,growth inhibition,[3]; at 33.0 µM,62%
same,growth inhibition,[3]; at 100.0 µM,95% (active)
same,growth inhibition,[4]; at 1.2 µM,15%
same,growth inhibition,[4]; at 3.7 µM,3%
same,growth inhibition,[4]; at 11.0 µM,30%
same,growth inhibition,[4]; at 33.0 µM,74% (active)
same,growth inhibition,[4]; at 100.0 µM,98% (active)
same,growth inhibition,[5]; at 1.2 µM,-9%
same,growth inhibition,[5]; at 3.7 µM,1%
same,growth inhibition,[5]; [17],49%
same,growth inhibition,[5]; at 11.0 µM,24%
same,growth inhibition,[5]; at 33.0 µM,75% (active)
same,growth inhibition,[5]; [18],74% (active)
same,growth inhibition,[5]; at 50.0 µM,84.3% (active)
same,growth inhibition,[5]; at 100.0 µM,96% (active)
same,growth inhibition,[6]; at 1.2 µM,9%
same,growth inhibition,[6]; at 3.7 µM,7%
same,growth inhibition,[6]; [17],73% (active)
same,growth inhibition,[6]; at 11.0 µM,13%
same,growth inhibition,[6]; at 33.0 µM,53%
same,growth inhibition,[6]; [18],85% (active)
same,growth inhibition,[6]; at 50.0 µM,69.5%
same,growth inhibition,[6]; at 100.0 µM,98% (active)
same,growth inhibition,[7]; at 1.2 µM,-19%
same,growth inhibition,[7]; at 3.7 µM,-17%
same,growth inhibition,[7]; at 11.0 µM,-12%
same,growth inhibition,[7]; at 33.0 µM,33%
same,growth inhibition,[7]; at 100.0 µM,97% (active)
same,growth inhibition,[8]; [17],-27%
same,growth inhibition,[8]; [18],84% (active)
same,growth inhibition,[9]; at 1.2 µM,-18%
same,growth inhibition,[9]; at 3.7 µM,0%
same,growth inhibition,[9]; at 11.0 µM,-23%
same,growth inhibition,[9]; at 33.0 µM,18%
same,growth inhibition,[9]; at 100.0 µM,96% (active)
same,growth inhibition,[16]; [17],54%
same,growth inhibition,[16]; [18],87% (active)
same,growth inhibition,[10]; at 1.2 µM,-11%
same,growth inhibition,[10]; at 3.7 µM,-5%
same,growth inhibition,[10]; [17],27%
same,growth inhibition,[10]; at 11.0 µM,3%
same,growth inhibition,[10]; at 33.0 µM,68%
same,growth inhibition,[10]; [18],86% (active)
same,growth inhibition,[10]; at 100.0 µM,97% (active)
same,growth inhibition,[11]; at 1.2 µM,-24%
same,growth inhibition,[11]; at 3.7 µM,-5%
same,growth inhibition,[11]; at 11.0 µM,-4%
same,growth inhibition,[11]; at 33.0 µM,34%
same,growth inhibition,[11]; at 100.0 µM,94% (active)
same,growth inhibition,[12]; at 1.2 µM,-31%
same,growth inhibition,[12]; at 3.7 µM,-8%
same,growth inhibition,[12]; at 11.0 µM,2%
same,growth inhibition,[12]; at 33.0 µM,36%
same,growth inhibition,[12]; at 100.0 µM,96% (active)
same,growth inhibition,[13]; at 1.2 µM,-7%
same,growth inhibition,[13]; at 3.7 µM,-21%
same,growth inhibition,[13]; at 11.0 µM,-21%
same,growth inhibition,[13]; at 33.0 µM,31%
same,growth inhibition,[13]; at 100.0 µM,92% (active)
same,growth inhibition,[14]; [17],50%
same,growth inhibition,[14]; [18],78% (active)
same,growth inhibition,[14]; at 50.0 µM,83.4% (active)
same,growth inhibition,[15]; at 1.2 µM,-7%
same,growth inhibition,[15]; at 3.7 µM,-4%
same,growth inhibition,[15]; at 11.0 µM,-1%
same,growth inhibition,[15]; at 33.0 µM,25%
same,growth inhibition,[15]; at 100.0 µM,95% (active)
